Screens (PubChem)
An excerpt weighted towards active compounds, which were near 11% of everything screened.
HPGD inh: HPGD (human) dehydrogenase inhibition. Potency, µM, without a hit: at the top dose activity change, negative = inhibition, hits mostly inhibitors. 150,000 tested, 4.3% active. purified HPGD, NADH fluorescence kinetic, PGE2 substrate; further: potency means the concentration at half of the fitted maximal effect
Target sequence (P15428 whole entry, looked up): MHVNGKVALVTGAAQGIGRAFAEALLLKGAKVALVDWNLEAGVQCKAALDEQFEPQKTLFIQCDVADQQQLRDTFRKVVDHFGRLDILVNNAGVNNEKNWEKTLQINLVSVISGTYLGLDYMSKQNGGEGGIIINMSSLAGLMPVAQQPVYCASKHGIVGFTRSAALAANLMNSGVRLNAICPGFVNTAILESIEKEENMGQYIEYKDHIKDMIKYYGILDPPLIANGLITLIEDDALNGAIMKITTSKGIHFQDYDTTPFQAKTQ
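20 nM HPGD preincubated 15 min at room temperature with compound in 50 mM Tris-HCl pH 8, 0.01% Tween 20. Started with 1 mM NAD+ and 30 uM prostaglandin E2; NADH fluorescence (360/450 nm) read 5 times over 30-s intervals, last minus first.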
ALDH1A1 block: ALDH1A1 (human) enzyme inhibition. 220,000 tested, 7.3% active. Potency, µM (titrated, usually from 75.3 µM), for inactives: top-dose activity, negative = inhibition, hits mostly inhibitors. AID 1030. Purified ALDH1A1, NADH fluorescence, propionaldehyde substrate;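 further: potency means the concentration at half of the fitted maximal effect; plate controls were no enzyme wells and a reference inhibitor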
NPSR antagonist: antagonists of human neuropeptide S receptor cAMP signaling; Potency, µM (doses to about 38.3 µM), for the others: at the highest dose activity change, negative = inhibition, usual class: inhibitors; Q6W5P4; 220,000 tested, 1% active; AID 1461; CHO-NPSR cells, cAMP TR-FRET, antagonist mode; active means well fitted curve in the direction sought with a large enough effect; inconclusive means small, poorly fitted or top-dose-only effect, or another doubt; inactive means no such curve, though single readings can be large; an effect the other way counts as inactive or inconclusive; further: potency means the concentration at half of the fitted maximal effect; nearly all actives have a fitted effect of over 50% in size
IMPase cell inh: IMPase inhibition in cells; CHO-M1 cells, IP1 accumulation, HTRF TR-FRET ratio; P97697; inhibition (IP1 accumulation), % at 46.1 µM; 120,000 tested, under 10 active; AID 901; active means well fitted curve in the direction sought with a large enough effect in the signal ratio, not every such curve was filed as active; inconclusive means small, poorly fitted or top-dose-only effect, or a change in a side signal; inactive means no such curve, though single readings can be large or run the other way; the % refers to the signal ratio;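 further: cells stimulated with carbachol in lithium chloride buffer; plate controls were DMSO basal wells for no effect and reference inhibitor wells for full effect; higher means more IMPase inhibition seen as more IP1 and lower FRET ratio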
Target sequence (P97697 whole entry, looked up): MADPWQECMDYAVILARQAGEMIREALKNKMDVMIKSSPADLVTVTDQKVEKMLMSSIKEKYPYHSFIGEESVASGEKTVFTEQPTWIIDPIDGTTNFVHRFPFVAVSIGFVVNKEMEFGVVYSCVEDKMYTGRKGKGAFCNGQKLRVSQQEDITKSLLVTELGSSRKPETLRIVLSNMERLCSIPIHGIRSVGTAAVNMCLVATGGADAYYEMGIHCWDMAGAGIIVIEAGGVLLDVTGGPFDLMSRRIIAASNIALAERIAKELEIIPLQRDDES
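Elevated IP1 in lysates lowers TR-FRET signal (665/620 ratio and 620 channel reported). Cells were CHO-M1, given carbachol (50 uM as added) plus 50mM LiCl, pH 7.4, 30 min, 37C; compounds titrated up to 46 uM; AC50 by Hill equation.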
IMPase Li cell: IMPase inhibition in cells with lithium potentiation | CHO-M1 cells, IP1 TR-FRET (IP-One), carbachol + lithium | Potency, µM (titrated, usually from 59.4 µM), inactives show at the highest dose activity, negative = IMPase inhibition, actives largely listed as inhibitors | 210,000 tested, 0.35% active; active means well fitted curve in the direction sought with a large enough effect; inconclusive means small, poorly fitted or top-dose-only effect, or another doubt; inactive means no such curve, though single readings can be large; an effect the other way counts as inactive or inconclusive;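 further: IP1 builds up when IMPase is blocked and the TR-FRET signal falls; potency means the concentration at half of the fitted maximal effect; plate controls were basal vehicle for no effect and high inhibitor control for full effect; nearly all actives have a fitted effect of over 50% in size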
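Test compounds were applied to CHO-M1 cells previously cultured for 16–30 h at 2000 per well. A small lithium amount accompanied them; after 30 min at 37C, IP1 was quantified by TR-FRET.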
PNC assembly inh: perinucleolar compartment assembly inhibition. PC3M PTB-GFP, PNC prevalence imaging, 16 h; hits give low values. activity change (PNC), negative = inhibition, % at 10 µM. 140,000 tested, 3.1% active;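 active means readout at or below -70, meaning at least 70% loss of cells showing the perinucleolar compartment, a nuclear body marking cancer cells; inconclusive means readout between -30 and a set limit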;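 further: plate controls were DMSO wells for no effect and camptothecin positive control wells for full effect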
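PC3M cells stably expressing PTB-GFP, 750–1000 cells/well, treated 16 h at 37 °C with compound (23 nl of library stock), in duplicate. After paraformaldehyde fixation and Hoechst stain, imaged at 20x; PNC prevalence scored by image analysis.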
Starred values were filed as active, the others as inactive; ? = inconclusive; · = not tested or not shown; ! = not active in a repeat; [ ] = another dose, or the depositor's remark. Unless noted, the call rests on the fitted dose curve; in most records, active means well fitted inhibition curve with a large enough effect (not every such curve was filed as active); inconclusive means small, poorly fitted or top-dose-only effect, or another doubt; inactive means no such curve, though single readings can be large or run the other way. Unless noted, on the % scale 0 is the no-effect control and ±100 the full control effect.

SMILES | HPGD inh | ALDH1A1 block | NPSR antagonist | IMPase cell inh | IMPase Li cell | PNC assembly inh
Cc1ccc(Cn2c(SCC(=O)NCC3CCCO3)nc3ccsc3c2=O)cc1 (configuration not stated) | · | 20µM* | -24% | · | 6% | ·
C/C(=N\NC(=O)CSc1nc2ccccc2s1)c1ccco1 | -26% | 2.8µM* | 6% | · | 25% | ?
CCOC(=O)CSc1nc2ccccc2c(=O)n1-c1cccc(C)c1 | · | · | · | 17 | · | ·
Cc1ccc(N=C/C(C(=O)C(F)(F)F)=C(\O)c2ccco2)cc1Cl | · | 2.2µM* | -7%[46.1 µM] | -3 | · | -19
CCOCCn1c(SC)nc2c1c(=O)[nH]c(=O)n2C | 20µM* | 14µM* | -4%[46.1 µM] | -11 | -11%[38.3 µM] | 9
O=C(NCC1CCCO1)c1sc2ccccc2c1Cl (configuration not stated) | 8.9µM* | ? | 10% | -5 | -4% | 34
CCOC(=O)CC(=O)CSc1nc2ccccc2c(=O)n1-c1ccc(C(=O)N2CCOCC2)cc1 | -11% | -10% | -8%[46.1 µM] | 7 | -13%[38.3 µM] | -14
O=C(N/N=C/c1c(Nc2cccc(C(F)(F)F)c2)nc2ccccn2c1=O)c1ccccc1 | -10% | 5% | -6%[46.1 µM] | 0 | 6%[38.3 µM] | 15
O=S1(=O)Nc2c(ccc3cccnc23)-c2ccccc21 | -20% | ? | 3.2µM* | 5 | 11%[38.3 µM] | -8
COC(=O)c1sc(=S)n(-c2ccccc2OC)c1N | 14µM* | 7% | 6%[46.1 µM] | 1 | -2%[38.3 µM] | 47
ON1C(c2ccc(Cl)cc2Cl)N(O)[C@H]2CCCC[C@H]21 (some centres not stated) | -17% | 2% | -16%[46.1 µM] | -6 | 2%[38.3 µM] | ?
Cn1c(SCC(=O)Nc2ccc3c(c2)oc2ccccc23)nnc1-c1ccccc1 | -7% | 25µM* | -16%[46.1 µM] | -3 | 4%[38.3 µM] | 5
CCOc1ccc(-c2cc(C(=O)NN)[nH]n2)cc1 | 2% | ? | 10% | · | 2% | ?
COC(=O)c1cccc(-n2nnnc2SCC(=O)Nc2cc(C)on2)c1 | · | 11µM* | -4%[46.1 µM] | 9 | · | 51
CCS(=O)(=O)N1CCN(c2ccccc2F)CC1 | 1% | 1% | -3%[46.1 µM] | 4 | -1%[38.3 µM] | 14
CC1CN(C(=O)CN2C(=O)c3ccccc3S2(=O)=O)CC(C)O1 (configuration not stated) | -3% | 4% | -14%[46.1 µM] | -3 | 3%[38.3 µM] | ?
CC(C)(C)NS(=O)(=O)c1ccc(OCC(=O)Nc2ccc3c(c2)OCCO3)cc1 | -5% | 1.8µM* | -26%[46.1 µM] | -8 | -14%[38.3 µM] | 1
CCOC(=O)c1c(NC(=O)C2CC(Cl)=CCC2C(=O)O)sc2c1CC(C)(C)OC2 (configuration not stated) | · | -9% | -38% | · | -6% | ·
Cn1c(CSc2nc3ccccc3s2)n[nH]c1=S | -28% | ? | -9%[46.1 µM] | -1 | 2% | 13
Cc1ccc(CNC(=O)CSc2ccsc2[N+](=O)[O-])cc1 | · | 1% | -3% | · | 18% | ·
O=C(CCNc1n[nH]c(=O)[nH]c1=O)N/N=C/c1ccc(Cl)cc1 | · | 4% | 14% | · | 6% | ·
CCc1nc(SCC(=O)N2CCN(C(=O)c3ccco3)CC2)c2c3c(sc2n1)CCCC3 | -27% | 28µM* | ? | 11 | -1%[38.3 µM] | -22
O=C(NNC(=S)Nc1ccc(Br)cc1Cl)c1ccncc1 | -20% | 18µM* | 11% | -2 | 2% | ?
O=[N+]([O-])c1ccc(-c2c[nH]c(=S)[nH]2)cc1 | · | 0.5µM* | -17% | · | · | ·
COC(=O)c1cc(=O)c(O)c2c(O)c(O)ccc2c1 | 7.9µM* | 11µM* | · | · | 31% | ·
SMILES | HPGD inh | ALDH1A1 block | NPSR antagonist | IMPase cell inh | IMPase Li cell | PNC assembly inh
Cc1ccc(-c2nnc3sc(C4COc5ccccc5O4)nn23)cc1 (configuration not stated) | -28% | ? | -24%[46.1 µM] | 9 | 8%[38.3 µM] | -26
CCCn1c2ccccc2c2nnc(SC(CC)C(=O)Nc3sc4c(c3C#N)CCCC4)nc21 (configuration not stated) | -27% | 28µM* | -13%[46.1 µM] | -5 | 20%[38.3 µM] | ?
Cn1cccc1Cc1nnc(SCC(=O)N2CCN(c3ccccc3)CC2)n1-c1ccc(F)cc1 | 1% | 14µM* | -17%[46.1 µM] | ? | 13%[38.3 µM] | -1
COc1cnc(-c2ccccc2)nc1Sc1ccccc1 | · | ? | -33% | · | 12% | ·
CC(=O)Nc1cccc(Oc2ccc3c(c2)C(=O)N(CCC(=O)O)C3=O)c1 | 25µM* | 2% | -6%[46.1 µM] | 10 | 20%[38.3 µM] | -15
O=C(NCc1ccc2c(c1)OCO2)C1CC(=O)N(C2CCCCCC2)C1 (configuration not stated) | -7% | ? | -13%[46.1 µM] | 8 | 25%[38.3 µM] | ?
CC(C)CCNC(=O)NC(=O)CSc1nnc2ccccn12 | -22% | ? | -2%[46.1 µM] | 2 | -29%[38.3 µM] | ?
O=c1[nH]c(-c2ccccc2O)nc2ccccc12 | 2.8µM* | -6% | · | · | -4% | ·
Cc1ccc(-n2c(N)c(C(N)=O)sc2=S)c(C)c1 | · | 7% | -15%[46.1 µM] | 5 | · | -14
COc1ccc(Cn2cccc(NC(=O)Nc3cccc(C#N)c3)c2=O)cc1 | ? | ? | -12%[46.1 µM] | 5 | -13%[38.3 µM] | -12
COc1ccc(CN(Cc2cc3cc4c(cc3[nH]c2=O)OCO4)C(=O)NC2CCCCC2)cc1 | ? | ? | -26%[46.1 µM] | -3[1.84 µM] | 22%[38.3 µM] | -97*
COc1ccc(Cl)cc1NC(=O)CCN1CCN(C)CC1 | 1% | 7% | -3%[46.1 µM] | 4 | 26%[38.3 µM] | 5
COc1ccccc1N1CCN(C(=O)c2c(C)noc2C)CC1 | · | -7% | -23% | · | · | ·
COc1ccc(/C=C/C(=O)Nc2ccc(Cl)c(Cl)c2)cc1 | · | · | · | 4 | · | ·
COc1ccccc1C(=O)C1Nc2ccccc2-c2nnc(SC)nc2O1 (configuration not stated) | -15% | 22µM* | -14% | -3 | 11% | -104*
CN(C)c1ccc(/C=c2/sc3n(c2=O)NC2(c4ccccc4)N(C)C(=O)N(C)C2(c2ccccc2)N=3)cc1 (configuration not stated) | -6% | 12% | 5% | · | -2% | -84*
CCCCOc1ccc(-c2c(C(=O)Nc3ccccc3)c(C)[nH]c(=S)c2C#N)cc1 | · | 3.5µM* | 10µM* | · | 8.9µM* | ·
Cc1sc(NC(=O)c2ccccc2)c(C(=O)c2ccccc2)c1C | 3.5µM* | 5µM* | 5% | · | 2% | 8
O=c1[nH]c(/C=C/c2cccc3ccccc23)nc2ccccc12 | · | -7% | -15% | · | -8% | ·
COc1ccc2nc(SCC(=O)Nc3cc(C)on3)[nH]c2c1 | -11% | -5% | 6%[46.1 µM] | -7 | 18%[38.3 µM] | -97*
Cn1ncc(Cl)c1C(=O)NC(=S)Nc1sc2c(c1C#N)CCCCC2 | 25µM* | ? | -6%[46.1 µM] | -4 | -15%[38.3 µM] | 85
COc1ccc(CC(=O)n2[nH]c(=O)ccc2=O)cc1OC | · | · | -17% | · | · | ·
COCCn1c(C)cc(C2=NNC(=Nc3ccc(OC)cc3)SC2)c1C | -16% | 10µM* | -8%[46.1 µM] | 4 | -11%[38.3 µM] | ?
